# Source: PubChem BioAssay AID2241 (Broad Institute, 2010)
# The whole screen tested about 21,000 compounds, of which about 110 (0.52%) were called active.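 The calls were made as follows: active = most replicate scores above 10, or exactly half above 10 with mean activity above 10; inconclusive = mean activity below 10 while half the replicates exceed 10; inactive = most replicate scores below 10.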 What follows is part of a selection rich in actives, with near analogues and random picks from the rest.
# Assay: inducers of caspase activity in MEF A1-2A-BIM cells, primary screen, A1 inhibitor project, cell-based, CaspaseGlo luminescence (AID 2241);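 also: effector caspase 3 and 7 activity cleaving a DEVD luciferin substrate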
# Conditions: caspase-Glo luminescence, 3 h, hits give high values, percent of clofoctol signal, DMSO as zero, concentration not given here
row,SMILES,caspase activation
1,CCOC(=O)c1cc(-c2ccnn2S(=O)(=O)c2ccc(C)cc2)on1,-0.165% (inactive)
2,C[C@@H]1CN([C@@H](C)CO)C(=O)c2cc(NC(=O)Nc3ccc(F)cc3)ccc2O[C@H]1CN(C)CC1CCCCC1,0.271% (inactive)
3,Cc1ccc(SCC(=O)Nc2nncs2)cc1,-1.27% (inactive)
4,Cc1ccccc1N=C(N)N=C(N)N,0.116% (inactive)
5,COc1cccc(NC(=O)c2cc3c(s2)-c2c(C)cccc2OC3)c1,-5.23% (inactive)
6,COc1ccc(NC(=O)N(C)C[C@H]2Oc3ccc(NS(=O)(=O)c4cccs4)cc3C(=O)N([C@@H](C)CO)C[C@H]2C)cc1,0.747% (inactive)
7,CCOC(=O)c1cc(CC)sc1/N=C/C1C(=O)c2ccccc2C1=O,0.959% (inactive)
8,C[C@@H]1CN([C@@H](C)CO)C(=O)c2cc(NS(=O)(=O)c3ccccc3)ccc2O[C@H]1CN(C)CC1CCCCC1,-0.065% (inactive)
9,O=c1c2ccccc2nc(SCc2cccc(F)c2)n1C1CC1,-0.676% (inactive)
10,COc1cc2c(cc1OC)C1CN3CCc4cc(OC)c(OC)cc4C3CN1CC2 (stereo not drawn),-0.199% (inactive)
11,Nc1c(C(=O)N2CCCCC2)sc2nc3c(cc12)CCC3,-1.2% (inactive)
12,O=C(CSc1nc2ccccc2o1)Nc1ccccn1,-3.01% (inactive)
13,O=c1c2c3c(sc2[nH]c(=S)n1Cc1ccccc1)CCCCC3,-0.256% (inactive)
14,Clc1ccc(N2CCCCCCC2)nn1,0.981% (inactive)
15,CCC(C)NC(=O)Nc1ccc(C)c(Cl)c1 (stereo not drawn),-1.99% (inactive)
16,O=C(NCSc1nc2ccccc2s1)c1ccco1,0.614% (inactive)
17,Cc1ccc2c(c1)N(CCCC(=O)N1CCCCC1)C(=O)CO2,-0.335% (inactive)
18,C[C@@H]1CN([C@H](C)CO)C(=O)c2cc(NC(=O)NC3CCCCC3)ccc2O[C@H]1CN(C)S(C)(=O)=O,0.129% (inactive)
19,Cc1cc(-c2cccs2)c2c(N)c(C(=O)c3ccccc3)sc2n1,1.1% (inactive)
20,COc1ccc(NC(=O)Nc2ccc3c(c2)C(=O)N([C@@H](C)CO)C[C@H](C)[C@@H](CN(C)C(=O)NC2CCCCC2)O3)cc1,-0.437% (inactive)
21,CC1=C(Cc2ccc(OC(=O)c3ccccc3)cc2)C(=O)C(C(C)C)CC1 (stereo not drawn),0.579% (inactive)
22,COc1ccc(-c2cc(C(F)(F)F)nc(SCC(=O)N3CCCCCC3)n2)cc1OC,-1.22% (inactive)

row,SMILES,caspase activation
1,CC[C@H]1CN2CCc3cc(OC)c(OC)cc3[C@@H]2C[C@@H]1C[C@H]1NCCc2cc(OC)c(OC)cc21,18.2% (active)
2,O=C(NCc1ccc2c(c1)OCO2)C12CC3CC(CC(C3)C1)C2,0.545% (inactive)
3,C=C1C(=O)O[C@@H]2[C@H]3C(CO)=CC(=O)C3=C(C)C[C@H](OC(=O)Cc3ccc(O)cc3)[C@@H]12,-0.373% (inactive)
4,Cc1nc(C2COc3ccccc3O2)ncc1S(=O)(=O)c1ccc(Cl)cc1 (stereo not drawn),-0.851% (inactive)
5,CC(C)OC(=O)C1=c2s/c(=C\c3cccnc3)c(=O)n2C(N)=C(C#N)C1c1cccnc1 (stereo not drawn),-0.566% (inactive)
6,C[C@H]1CN([C@@H](C)CO)C(=O)c2cc(NC(=O)Nc3ccccc3)ccc2O[C@H]1CN(C)C(=O)Nc1ccc(F)cc1,0.365% (inactive)
7,CC(=O)N1N=C(c2ccccc2)OC1c1cccnc1 (stereo not drawn),-0.213% (inactive)
8,CN1C(=O)C(Cc2ccccc2)(Cc2ccccc2)c2ccccc21,-0.527% (inactive)
9,OCCN1N=C2c3ccccc3CCC2C1c1ccccc1Cl (stereo not drawn),0.231% (inactive)
10,O=C1CC(c2ccccc2)C(=O)N1c1ccc(F)cc1 (stereo not drawn),0.129% (inactive)
11,CCCOc1ccc(Oc2nc(N(C)C)nc(N(C)C)n2)nn1,0.458% (inactive)
12,Cc1noc(C)c1NC(=O)N(C)C[C@H]1Oc2ccc(NS(=O)(=O)c3ccc(F)cc3)cc2C(=O)N([C@@H](C)CO)C[C@H]1C,0.124% (inactive)
13,C[C@@H]1CN([C@H](C)CO)C(=O)c2cc(NC(=O)Cc3ccccc3)ccc2O[C@H]1CN(C)S(=O)(=O)c1cn(C)cn1,0.269% (inactive)
14,Cc1ccc(NC(N)=O)cc1,-0.167% (inactive)
15,Cc1ccccc1N(C)S(=O)(=O)c1ccc2[nH]cc(C(=O)NCCC(C)C)c(=O)c2c1,0.114% (inactive)
16,N#CCNC(=O)CN1C(=O)c2ccccc2C1=O,0.74% (inactive)
17,Cc1ccc(-c2nn(C(C)(C)C)c3ncnc(N)c23)cc1,11.3% (active)
18,O=C(Nc1cccc(-c2nc3ccccc3o2)c1)c1cccc(OCc2ccccc2)c1,34% (active)
19,C[C@@H]1CN([C@@H](C)CO)C(=O)c2cc(NS(=O)(=O)c3ccccc3)ccc2O[C@H]1CN(C)S(=O)(=O)c1ccc(Cl)cc1,0.207% (inactive)
20,O=C(COC(=O)c1cc2ccccc2oc1=O)c1ccccc1,-0.224% (inactive)
21,CCOC(=O)C1CCC(CN(Cc2ccccc2)S(=O)(=O)c2ccc(F)c(C)c2)CC1 (stereo not drawn),0.544% (inactive)
